Source: PubChem
Most compounds without a hit are left out; they make up all but 9.3% or so of the library.
ELG1 DNA repair: inhibitors of ELG1-dependent DNA repair in HEK293T cells. HEK293T ELG1-luciferase reporter, luminescence, 16 h; DNA damage induced by 5-fluorouridine. Potency, µM (top dose mostly 46.1 µM), for the others: at the highest dose activity change, negative = inhibition, actives largely listed as inhibitors. hit rate 2.3% among 330,000; note: % is set by controls: 0 for no effect and ±100 for the full control effect; nearly all actives have a fitted effect of over 55% in size
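Reporter activity after DNA damage by 5-fluorouridine is monitored. Compound-treated cells incubate 16 hr at 37 °C, then ONE-Glo is added for 30 min before luminescence reading.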
FLuc counter: counter-screen for miR-21 project: firefly luciferase inhibitors or activators; AID 588342; purified FLuc, Km substrates, luminescence inhibition; hit rate 6.9% among 360,000; P08659; Potency, µM (titrated, usually from 57.5 µM), for inactives: at the top dose activity change, negative = inhibition, usual class: inhibitors;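 note: plate controls were vehicle for no effect and reference inhibitor for full effect; nearly all actives have a fitted effect of over 55% in size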
Target sequence (P08659 whole entry, looked up): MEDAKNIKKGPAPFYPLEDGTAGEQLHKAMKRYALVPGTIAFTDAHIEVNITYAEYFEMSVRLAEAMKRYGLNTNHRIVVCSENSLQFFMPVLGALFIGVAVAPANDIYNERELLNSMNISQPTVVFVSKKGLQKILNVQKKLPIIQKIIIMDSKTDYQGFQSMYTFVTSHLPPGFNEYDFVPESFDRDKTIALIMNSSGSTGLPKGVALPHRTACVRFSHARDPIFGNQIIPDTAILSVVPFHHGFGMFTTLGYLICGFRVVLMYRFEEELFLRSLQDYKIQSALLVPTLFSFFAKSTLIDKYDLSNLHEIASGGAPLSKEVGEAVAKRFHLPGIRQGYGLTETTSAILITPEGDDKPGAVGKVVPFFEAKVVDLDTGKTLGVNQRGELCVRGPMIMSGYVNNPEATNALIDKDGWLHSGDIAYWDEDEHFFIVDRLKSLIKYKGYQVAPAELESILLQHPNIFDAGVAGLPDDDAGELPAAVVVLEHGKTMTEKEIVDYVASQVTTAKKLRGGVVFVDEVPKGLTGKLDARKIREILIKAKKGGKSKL
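Purified P. pyralis luciferase (10nM final) with 10uM D-luciferin and 10uM ATP (Km levels) in 50mM Tris acetate pH 7.5, 10mM Mg acetate, 0.01% Tween-20, 0.05% BSA; qHTS 6-point titration, ~60 µM downward; luminescence read.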
SMN2 splice up: SMN2 splice variant enhancement; HEK293 SMN2-luciferase splicing reporter, luminescence, 30-36 h; Potency, µM (titrated, usually from 46.1 µM), for the others: at the highest dose activity change, positive = activation, actives largely listed as activators; hit rate 2.8% among 210,000; AID 1458; note: % of control where 0% means no effect; nearly all actives have a fitted effect of over 55% in size
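HEK293 cells carry an SMN2 […]–luciferase reporter in which exon 7 inclusion puts luciferase in frame. Cells were plated 10-12 h before compound addition, then incubated 30-36 h at 37C. ONE-Glo luminescence was read; sodium butyrate at 4.5 mM final served as control.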
NPC1 prom act: activators of NPC1 promoter | AID 485313 | Huh7 NPC1 promoter luciferase reporter, 24 h | Potency, µM (series often up to 9.22 µM), for inactives: at the highest dose activation, most hits filed as activators | hit rate 2.4% among 320,000; note: % of control where 0% means no effect; nearly all actives have a fitted effect of over 60% in size
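Huh7 reporter cells (NPC1 promoter driving luciferase) are dosed with compound for 24 h at 37 °C, 5% CO2; luciferase detection reagent is then added and luminescence measured after 10 min at ambient temperature.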
Rab9 promoter act: activates the Rab9 promoter; Potency, µM (doses to about 9.22 µM), without a hit: at the highest dose activation, negative = inhibition, usual class: activators; hit rate 2.8% among 320,000; AID 485297; Huh7 Rab9 promoter-luciferase reporter, luminescence, 24 h; note: % of control where 0% means no effect; nearly all actives have a fitted effect of over 60% in size
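Rab9 promoter-driven luciferase in stably transfected Huh7 cells; 1500 cells/well rested 2 h, exposed to compound in DMSO for 24 h at 37 °C, 5% CO2. Luminescence read 10 min after adding luciferase reagent at ambient temperature.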
ELG1 genotox: genotoxicity induction in ELG1-luciferase HEK293T cells; HEK293T ELG1-luciferase reporter, luminescence, 16 h; Potency, µM (titrated, usually from 46 µM), without a hit: at the highest dose activity change, positive = activation, hits mostly activators; hit rate 1.3% among 330,000; note: % of control where 0% means no effect; nearly all actives have a fitted effect of over 60% in size
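Luminescence read-out: rising ELG1-luciferase signal, reflecting elevated ELG1 protein under genetic stress, flags genotoxic compounds. Cells were treated for 16 hr at 37 °C before ONE-Glo detection.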
* hit, by the source's call; ? = inconclusive; . = not tested or not shown; [ ] = remark or other dose. Calls come from the whole dose curve; as a rule, active = well fitted curve in the direction sought with a large enough effect; inconclusive = small, poorly fitted or top-dose-only effect, or another doubt; inactive = no such curve, though single readings can be large; an effect the other way counts as inactive or inconclusive. Potency is the fitted concentration of half-maximal effect.

SMILES	ELG1 DNA repair	FLuc counter	SMN2 splice up	NPC1 prom act	Rab9 promoter act	ELG1 genotox
O=C(Nc1ccc(N2CCOCC2)cc1)c1ccc(Br)o1	?	4.26µM*	.	0.447µM*	0.282µM*	?
COc1ccc(CN2CCNC(=O)C2CC(=O)N2CCCN(C(C)=O)CC2)cc1OC (configuration not stated)	28.0%	1.5%	.	1.1%	-2.5%	2.1%
Cc1cc(N/N=C/c2ccccc2)nc(N2CCOCC2)n1	0.0%	12µM*	.	5.5%	1.4%	8.8%
Cc1[nH]c2ccccc2c1C(=O)COc1ccccc1	?	?	.	16.3%	24.3%	14.0%
COc1ccccc1-c1cc(C(=O)N/N=C\c2cnn(C)c2C)c2ccccc2n1	?	-1.5%	-11.0%	1.1%	-7.7%	-0.7%
O=C(NC1CCC(=O)N(CCOc2ccccc2)CC1)OCc1ccccc1 (configuration not stated)	-0.5%	10.8%	.	-5.3%	-1.7%	-1.6%
CCOC(=O)C1=C(C)NC(C)=C(C(=O)OCC)C1C(=O)OCC(=O)N1CCc2ccccc21	?	1.3%	-3.9%	3.8%	8.6%	18.4µM*
CC(=O)N1CCC2(CCCN(c3ccncc3)C2)CC1	.	.	4.8%	.	.	.
Cc1c(C)c2ccc(OCC(=O)N3CCC(C(=O)O)CC3)cc2oc1=O	13.0%	19µM*	.	-0.8%	-1.2%	-1.3%
CC(C)Oc1cc(O)c2c(=O)c(-c3ccc(O)cc3)coc2c1	?	5.36µM*	7.08µM*	0.891µM*	1.41µM*	16.4µM*
COc1cccc(-c2cc(C(=O)Nc3ccc([N+](=O)[O-])cn3)c3ccccc3n2)c1	13µM*	?	-26.0%	-3.6%	-7.2%	-5.4%
COc1cccc2cc(CC(=O)c3ccccc3)c(=O)oc12	?	16.9µM*	.	?	?	11.2%
CC(=O)COc1coc(CN2CCN(c3ccc(F)cc3)CC2)cc1=O	7.1%	4.0%	.	5.8%	2.5%	2.7%
COc1ccc2[nH]cc(CCNc3nc(-c4ccc(C(=O)N(C)C)cc4)nc4ccccc34)c2c1	.	.	11.2µM*	.	.	.
Cc1ccc(C(=O)N/C(=C\c2ccc(Br)cc2)c2nc(=S)[nH][nH]2)cc1	?	?	-7.2%	-2.6%	1.8%	3.2%
Cc1ccc2nc3c(cc(C#N)c(=N)n3Cc3cccnc3)c(=O)n2c1	11.9%	-2.3%	-9.2%	-0.5%	-0.9%	4.0%
COc1ccc(C(=O)c2sc3nc4c(c(C(F)(F)F)c3c2N)CN(C(C)=O)CC4)cc1OC	.	-1.9%	-12.0%	.	.	.
CCC(=O)NC(c1ccccc1OC)c1ccc2cccnc2c1O (configuration not stated)	4.11µM*	9.8%	-109.2%	-27.4%	-25.6%	8.0%
O=C1/C(=C\c2cccnc2)Sc2ccccc21	?	6.75µM*	13.2%	0.1%	2.2%	?
CCCn1c(NC(=O)c2ccc(C)cc2)nc2ccccc21	?	-15.0%	?	18.6%	29.7%	?
CC(C)(CN1CCc2ccccc2C1)NS(=O)(=O)c1ccc(Cl)cc1	?	-1.3%	.	-2.0%	-1.9%	-8.9%
COc1cc(C2Nc3ccccc3C(=O)N2c2ccc(Cl)cc2)c(Cl)cc1OCC(=O)O (configuration not stated)	?	?	12.6µM*	3.16µM*	2.51µM*	?
O=C(OCc1cc2ccccc2[nH]c1=O)c1ccccc1	0.0%	-0.3%	-12.5%	-9.7%	2.1%	1.6%
COc1ccc(NC(=O)Nc2ccc3c(c2)C(=O)N([C@@H](C)CO)C[C@@H](C)[C@@H](CN(C)S(=O)(=O)c2cn(C)cn2)O3)cc1	16.5%	.	.	.	.	-1.3%
Cc1cc(C(=O)Nc2cccc3ccccc23)c(C)o1	?	-16.3%	.	-6.4%	-4.2%	3.3%
SMILES	ELG1 DNA repair	FLuc counter	SMN2 splice up	NPC1 prom act	Rab9 promoter act	ELG1 genotox
O=C(c1cccc(OCc2ccccc2)c1)N1CCOCC1	27.9%	-7.6%	16.7%	6.2%	2.9%	7.5%
Cc1nc2ccccc2nc1N/N=C/c1ccc(O)cc1	?	8.49µM*	.	-1.1%	24.7%	?
O=C1/C(=C/c2cccnc2)Oc2cc(OS(=O)(=O)c3ccc(Cl)cc3)ccc21	14.6µM*	-2.9%	-61.6%	3.8%	-0.2%	2.8%
CN(CC(=O)Nc1c(Cl)cccc1Cl)C(=O)CNC(=O)c1ccco1	12.7%	0.0%	.	-3.0%	-2.2%	-2.1%
COc1ccccc1C(=O)NNC1=NS(=O)(=O)c2ccccc21	?	?	.	1.1%	2.5%	0.4%
Cc1cc(NC(=O)C2CCCCC2)ncc1NC(=O)c1ccccn1	0.1%	-27.4%	8.1%	9.0%	29.5%	8.7%
C=CCn1c(-c2ccccc2)nc2nc3ccccc3nc21	3.3%	16.9µM*	4.2%	11.8%	4.2%	-5.5%
COCCN(Cc1ccccc1)C(=O)C1CCN(S(=O)(=O)c2ccc3c(c2)OCCO3)CC1	-1.0%	7.2%	.	-2.7%	-5.8%	-3.0%
CCCCCCOc1ccc(/C=N/NC(=O)C2CC2)cc1	5.4%	-3.4%	.	-0.5%	4.1%	4.5%
O=C(O)COc1ccc(/C=N/NC(=O)/C(=C/C=C/c2ccccc2)NC(=O)c2ccccc2)cc1	-6.8%	21.3µM*	.	0.5%	-0.1%	-2.7%
O=C(Nc1ccccc1C(=O)N/N=C/c1ccccc1)c1ccco1	?	2.69µM*	.	?	27.7%	-3.2%
CCOC(=O)C(Cc1ccccc1)c1ccnc2ncnn12 (configuration not stated)	14.5%	0.5%	-1.1%	-12.0%	3.8%	-0.6%
Cc1cc(C)cc(-n2cccc2/C=C2/C(=N)N3C(=NC2=O)SN=C3S(C)(=O)=O)c1	-16.0%	13.5µM*	-19.9%	-5.8%	3.4%	-2.8%
Cc1csc(=O)n1CCC(=O)OCC(=O)Nc1cc([N+](=O)[O-])ccc1Cl	?	-1.2%	.	-2.5%	-0.8%	-1.5%
COc1ccc(-n2nc3cc(C)c(NC(=O)Cc4ccc(Cl)cc4)cc3n2)cc1	.	-11.1%	-4.2%	.	.	.
COc1cc2c(cc1NC(=O)CCC(=O)O)oc1ccccc12	8.7%	?	.	-1.0%	-7.5%	7.1%
O=C(Nc1ccccc1)N(C1=NCCC1)c1ccc(OC(F)F)cc1	26.1%	0.8%	-20.7%	0.2%	-3.2%	-3.2%
NS(=O)(=O)c1ccc(CCNC(=O)c2ccc(C#CC3(O)CCCCC3)cc2)cc1	6.51µM*	-12.0%	-54.3%	3.7%	3.4%	-12.1%
O=C(N/N=C/c1sc(=O)n(-c2ccccc2)c1Cl)c1ccccc1	?	6.01µM*	7.08µM*	1.58µM*	1.78µM*	14.3%
COc1cccc(CNC(=O)c2cccc(Br)c2)c1	-3.7%	-10.6%	-4.1%	9.2%	0.1%	0.3%
Cc1ccc(-c2nn3c(C)nnc3c3ccccc23)cc1S(=O)(=O)NC(C)c1ccccc1 (configuration not stated)	?	1.8%	-2.9%	-5.6%	-1.5%	-0.1%
Cc1cccc(-c2nnc(-c3ccccc3)o2)c1	?	9.53µM*	11.2µM*	?	?	8.2µM*
CCc1ccc(-c2cn3c(n2)SCC3)cc1	?	2.39µM*	.	1.58µM*	1.41µM*	?
